Counter-ions that a name gives are not always drawn. ± gives the standard deviation of the averaged measurements.
Experiments:
Experiment in all cases: growth (OD600 after 10 h); higher = more growth (less inhibition)
[1] = test system: E. coli TESEC Alr+ wild-type control; conditions: compound 0.1 mM; raw OD600 reference: median of DMSO wells 0.241, cell-free background 0.041
Protocol: (§1)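 TESEC Mtb Alr E. coli, or the Alr+ wild-type control, in 384-well plates with Prestwick library compounds at 0.1 mM and 1% DMSO, across arabinose induction levels of 1E3 to 1E7 nM. Growth is read as OD600 after 10 h at 37 °C in triplicate biological replicates.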

E. coli TESEC Mtb Alr [2] = conditions: compound 0.1 mM
Protocol: as §1

E. coli TESEC Mtb Asd = conditions: compound 0.1 mM
Protocol: (§2)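 TESEC E. coli strains in which the native enzyme is deleted and replaced by arabinose-inducible Mtb Asd, DapB, CysH or TrpD, each grown in its selective medium. Strains were screened against the Prestwick library at 0.1 mM and 1% DMSO in 384-well format at low and high arabinose induction. Growth is read as OD600 after 10 h in triplicate.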

E. coli TESEC Mtb DapB = conditions: compound 0.1 mM
Protocol: as §2

E. coli TESEC Mtb Alr [3] = conditions: compound 0.1 mM; remark: listed apart in the source
Protocol: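 TESEC Mtb Alr E. coli (ΔaraC ΔtolC ΔentC Δalr ΔdadX, arabinose-inducible Mtb Alr) or the Alr+ wild-type control strain, grown in defined M9-fructose medium without D-alanine in 96-well plates with Prestwick library compounds at 0.1 mM and 1% DMSO. Low Alr induction is 0.1 µM arabinose and high induction is 10 mM arabinose.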

[4] = arabinose 1000 nM, raw OD600 reference: median of DMSO wells 0.294, cell-free background 0.041
[5] = arabinose 10000 nM, raw OD600 reference: median of DMSO wells 0.264, cell-free background 0.041
[6] = arabinose 100000 nM, raw OD600 reference: median of DMSO wells 0.201, cell-free background 0.041
[7] = arabinose 1000000 nM, raw OD600 reference: median of DMSO wells 0.193, cell-free background 0.041
[8] = arabinose 10000000 nM, raw OD600 reference: median of DMSO wells 0.146, cell-free background 0.041
[9] = arabinose induction (level): High, raw OD600 reference: median of DMSO wells 0.331, cell-free background 0.041
[10] = arabinose induction (level): Low, raw OD600 reference: median of DMSO wells 0.417, cell-free background 0.041
[11] = arabinose induction (level): High, raw OD600 reference: median of DMSO wells […], cell-free background 0.041
[12] = arabinose induction (level): Low, raw OD600 reference: median of DMSO wells 0.227, cell-free background 0.041
[13] = arabinose 100 nM, raw OD600 reference: median of DMSO wells 0.413, cell-free background 0.052
[14] = arabinose 10000000 nM, raw OD600 reference: median of DMSO wells […], cell-free background 0.052

SMILES | growth [1] | growth (E. coli TESEC Mtb Alr [2]; [4]) | growth (E. coli TESEC Mtb Alr [2]; [5]) | growth (E. coli TESEC Mtb Alr [2]; [6]) | growth (E. coli TESEC Mtb Alr [2]; [7]) | growth (E. coli TESEC Mtb Alr [2]; [8]) | growth (E. coli TESEC Mtb Asd; [9]) | growth (E. coli TESEC Mtb Asd; [10]) | growth (E. coli TESEC Mtb DapB; [11]) | growth (E. coli TESEC Mtb DapB; [12]) | growth (E. coli TESEC Mtb Alr [3]; [13]) | growth (E. coli TESEC Mtb Alr [3]; [14])
CCOC(=O)[N-]c1c[n+](N2CCOCC2)no1 [Molsidomine] | 0.245 ± 0.0064 | 0.307 ± 0.0077 | 0.27 ± 0.0035 | 0.244 ± 0.048 | 0.182 ± 0.0019 | 0.166 ± 0.0027 | 0.305 ± 0.1 | 0.338 ± 0.084 | 0.207 ± 0.022 | 0.23 ± 0.02 | 0.408 ± 0.014 | 0.313 ± 0.022
O=c1[nH]cnc2c1ncn2[C@H]1CC[C@@H](CO)O1 [Didanosine] | 0.18 ± 0.011 | 0.293 ± 0.023 | 0.27 ± 0.0051 | 0.16 ± 0.015 | 0.149 ± 0.0069 | 0.199 ± 0.0058 | 0.157 ± 0.0043 | 0.165 ± 0.013 | 0.18 ± 0.011 | 0.196 ± 0.048 | 0.425 ± 0.0085 | 0.225 ± 0.019
C=CC[N@@+]12CC[C@@]34c5ccccc5N5/C=C6/[C@H]7C[C@H]8[C@@]9(CC[N@@+]8(CC=C)C/C7=C/CO)c7ccccc7N(/C=C(/[C@@H](C[C@@H]31)/C(=C\CO)C2)[C@H]54)[C@@H]69 [Alcuronium chloride] | 0.214 ± 0.0094 | 0.255 ± 0.004 | 0.162 ± 0.0017 | 0.13 ± 0.0075 | 0.115 ± 0.0062 | 0.155 ± 0.0016 | 0.159 ± 0.0074 | 0.184 ± 0.044 | 0.197 ± 0.027 | 0.196 ± 0.023 | 0.41 ± 0.013 | 0.351 ± 0.0099
C[C@H](CCC(=O)O)[C@H]1CC[C@H]2[C@@H]3[C@@H](O)C[C@@H]4C[C@H](O)CC[C@]4(C)[C@H]3CC[C@]12C [Urosiol] | 0.2 ± 0.0037 | 0.279 ± 0.0063 | 0.188 ± 0.0089 | 0.188 ± 0.0055 | 0.1123 ± 0.00023 | 0.14 ± 0.0032 | 0.3936 ± 0.0024 | 0.363 ± 0.018 | 0.168 ± 0.012 | 0.206 ± 0.03 | 0.399 ± 0.0058 | 0.182 ± 0.019
CCOC(=O)Nc1ccc2c(c1)N(C(=O)CCN1CCOCC1)c1ccccc1S2 [Moricizine hydrochloride] | 0.157 ± 0.0017 | 0.202 ± 0.0069 | 0.222 ± 0.0081 | 0.196 ± 0.012 | 0.1097 ± 0.00081 | 0.14 ± 0.0063 | 0.175 ± 0.018 | 0.228 ± 0.083 | 0.168 ± 0.0088 | 0.199 ± 0.022 | 0.3937 ± 0.0035 | 0.258 ± 0.022
CN1CCC(=C2c3ccccc3CCc3sccc32)CC1 [Pizotifen malate] | 0.127 ± 0.006 | 0.133 ± 0.0045 | 0.0893 ± 0.0025 | 0.0952 ± 0.0015 | 0.0482 ± 0.0045 | 0.0637 ± 0.00071 | 0.148 ± 0.013 | 0.181 ± 0.012 | 0.178 ± 0.0086 | 0.193 ± 0.0037 | 0.402 ± 0.027 | 0.132 ± 0.054
CC(=O)Nc1ccc(O)cc1 [Acetaminophen] | 0.251 ± 0.0034 | 0.315 ± 0.0071 | 0.277 ± 0.0034 | 0.202 ± 0.0068 | 0.188 ± 0.0053 | 0.162 ± 0.0048 | 0.473 ± 0.034 | 0.455 ± 0.0071 | 0.215 ± 0.018 | 0.251 ± 0.027 | 0.407 ± 0.015 | 0.335 ± 0.011
CCn1nc(C(=O)O)c(=O)c2cc3c(cc21)OCO3 [Cinoxacin] | 0.0813 ± 0.0028 | 0.0736 ± 0.006 | 0.0622 ± 0.0033 | 0.089 ± 0.0035 | 0.108 ± 0.0017 | 0.139 ± 0.0015 | 0.335 ± 0.024 | 0.244 ± 0.035 | 0.211 ± 0.013 | 0.212 ± 0.0088 | 0.0933 ± 0.016 | 0.0712 ± 0.0049
CC/C(=C(\c1ccccc1)c1ccc(OCCN(C)C)cc1)c1ccccc1 [Tamoxifen citrate] | 0.0423 ± 0.0005 | 0.0419 ± 0.002 | 0.048 ± 0.0005 | 0.0466 ± 0.0016 | 0.0485 ± 0.0015 | 0.0425 ± 0.00078 | 0.0517 ± 0.002 | 0.0526 ± 0.002 | 0.04873 ± 0.00038 | 0.0937 ± 0.078 | 0.0503 ± 0.00091 | 0.0549 ± 0.0014
CCC(C)n1ncn(-c2ccc(N3CCN(c4ccc(OCC5COC(Cn6cncn6)(c6ccc(Cl)cc6Cl)O5)cc4)CC3)cc2)c1=O (stereo not given) [Itraconazole] | 0.25 ± 0.006 | 0.321 ± 0.01 | 0.258 ± 0.0035 | 0.251 ± 0.012 | 0.171 ± 0.017 | 0.148 ± 0.005 | 0.421 ± 0.0098 | 0.462 ± 0.049 | 0.182 ± 0.035 | 0.217 ± 0.017 | 0.441 ± 0.027 | 0.368 ± 0.015

Source: the supplement of paper PMC9262897, “Low-cost anti-mycobacterial drug discovery using engineered E. coli” (Nature Communications, 2022)
